Source: PubChem BioAssay (National Center for Advancing Translational Sciences (NCATS))
TDP1 cell noCPT: qHTS for Inhibitors of human tyrosyl-DNA phosphodiesterase 1 (TDP1): qHTS in cells in absence of CPT; AID 686978, 2013; Potency, µM (doses to about 46.2 µM), usual class: inhibitors; 420,000 tested, 15% active; DT40 Tdp1-/- hTDP1 cells, no CPT, ATP luminescence, 48 h; also: nearly all actives have a fitted effect of over 55% in size
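Stably hTDP1-transfected Tdp1-null chicken DT40 cells were treated with library compounds minus camptothecin and grown for at least 48 hr at 37 °C, after which cellular ATP was quantified by luminescence.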
Giardia killer: Small Molecules that selectively kill Giardia lamblia: qHTS. Giardia lamblia trophozoite viability. activity change, % at 7.66 µM, hits read low. 340,000 tested, 0.15% active; in the data active = activity change below about -80%; inconclusive = between about -30% and that limit;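 also: parasites exposed to compound for two days anaerobically before the ATP read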
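Giardia lamblia trophozoites (100 cells/well) were incubated with compounds for 48 h at 37 deg C under anaerobic conditions. Viability was read as ATP content by one-step luminescence after 15-30 min at room temperature.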
TDP1 inh: qHTS Assay for Inhibitors of Tyrosyl-DNA Phosphodiesterase (TDP1); Tyrosyl-DNA phosphodiesterase 1 (Homo sapiens), Q9NUW8; recombinant TDP1, AlphaScreen DNA substrate cleavage; Potency, µM (highest dose often 130 µM), usual class: inhibitors; 350,000 tested, 0.28% active; also: nearly all actives have a fitted effect of over 40% in size
Target sequence (Q9NUW8 whole entry, looked up): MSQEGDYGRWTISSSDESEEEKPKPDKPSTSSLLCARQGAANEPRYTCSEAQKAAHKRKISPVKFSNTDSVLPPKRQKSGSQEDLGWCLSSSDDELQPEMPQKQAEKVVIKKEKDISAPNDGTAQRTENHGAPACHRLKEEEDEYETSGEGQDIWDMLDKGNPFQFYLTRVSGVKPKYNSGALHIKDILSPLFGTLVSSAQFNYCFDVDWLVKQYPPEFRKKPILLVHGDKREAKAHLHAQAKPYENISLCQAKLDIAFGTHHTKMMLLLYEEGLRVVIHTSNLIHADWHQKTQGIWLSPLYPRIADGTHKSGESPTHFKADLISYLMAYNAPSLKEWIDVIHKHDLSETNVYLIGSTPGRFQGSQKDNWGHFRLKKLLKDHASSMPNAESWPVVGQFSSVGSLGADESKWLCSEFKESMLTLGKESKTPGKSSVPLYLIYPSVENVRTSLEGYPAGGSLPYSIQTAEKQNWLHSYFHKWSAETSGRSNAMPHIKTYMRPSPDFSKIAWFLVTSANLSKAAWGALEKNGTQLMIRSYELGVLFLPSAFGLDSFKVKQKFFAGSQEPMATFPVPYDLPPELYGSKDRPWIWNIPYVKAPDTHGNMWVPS
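Compounds were preincubated with Tdp1 (1 nM final) for 15 min at room temperature before substrate (15 nM final) started a 5 min reaction; beads (10 ug/ml final) were then added for 10 min before AlphaScreen detection.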
ELG1 DNA repair: qHTS screen for small molecules that inhibit ELG1-dependent DNA repair in human embryonic kidney (HEK293T) cells expressing luciferase-tagged ELG1; HEK293T ELG1-luciferase reporter, luminescence, 16 h; DNA damage induced by 5-fluorouridine; Potency, µM (highest dose often 46.1 µM), most hits filed as inhibitors; 330,000 tested, 2.3% active; AID 504467, 2011; also: nearly all actives have a fitted effect of over 55% in size
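Quantitative HTS, concentration-response format. 2,000 cells/well co-treated with 5-fluorouridine and compound, 16 hr in 5% CO2 at 37 °C; ONE-Glo luminescence read after 30 min.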
TDP1 cell CPT: qHTS for Inhibitors of human tyrosyl-DNA phosphodiesterase 1 (TDP1): qHTS in cells in presence of CPT; 420,000 tested, 12% active; chicken DT40 Tdp1-/-;hTDP1 cells + 20 nM CPT, ATP luminescence, 48 h; Potency, µM (top dose mostly 46.2 µM), actives largely listed as inhibitors; also: nearly all actives have a fitted effect of over 55% in size
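Chicken DT40 Tdp1-/- cells complemented with human TDP1, 400 cells/well, exposed to compounds plus 20 nM camptothecin for at least 48 h at 37 C; viability read as ATP content by CellTiter-Glo luminescence.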
IL1B secr inh: qHTS for Inhibitors of Inflammasome Signaling: IL-1-beta AlphaLISA Primary Screen; activity change, % at 57.5 µM; THP-1 LPS/ATP IL-1B secretion, AlphaLISA, 16 h; active compounds read low; 360,000 tested, 4.7% active; in the data active = activity change below about -50%; inconclusive = mostly about -30% to -49%
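THP-1 cells pretreated 1 hr with compounds (up to 57.5 uM final), then stimulated with LPS (250 ng/mL final) plus ATP (1.25 mM final); secreted IL-1B measured by AlphaLISA after 16 hr, decreased signal indicating inhibition.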
Large screens that a line does not name were inactive. This is a sample that favours compounds with a hit; in the whole collection about 19% have one here. Unless noted, calls follow the shape of the dose curve; as a rule, active = well fitted curve in the direction sought with a large enough effect; inconclusive = small, poorly fitted or top-dose-only effect, or another doubt; inactive = no such curve, though single readings can be large; an effect the other way counts as inactive or inconclusive.

CNC1CCCN(c2c(F)cc3c(=O)c(C(=O)O)cn(C4CC4)c3c2OC)C1 (configuration not stated)	none (no result: Giardia killer, TDP1 inh, ELG1 DNA repair, IL1B secr inh)
CCCc1ccc(C(O)c2ncc(-c3ccccc3)[nH]2)cc1 (configuration not stated)	none (no result: Giardia killer, TDP1 inh, ELG1 DNA repair)
CCOC(=O)c1cccc(OCC(O)CNCCOc2ccccc2F)c1 (configuration not stated)	none
CCOC(=O)c1ccc(NC(=O)CCn2ccc(C)n2)cc1	none (no result: Giardia killer, ELG1 DNA repair, IL1B secr inh)
N#CC1=C(N)Oc2cc(N)ccc2C1c1ccccc1F (configuration not stated)	TDP1 cell noCPT 8.2µM, TDP1 cell CPT 7.3µM (no result: TDP1 inh)
CN1C(=O)CC(Sc2ccccc2C(=O)O)C1=O (configuration not stated)	none
Cc1ccc(C)c(-n2nnc(C(=O)Nc3ccc(Br)cc3)c2C)c1	TDP1 cell noCPT 5.2µM, TDP1 cell CPT 10µM (no result: Giardia killer, ELG1 DNA repair, IL1B secr inh)
CCC1(c2ccccc2)NC(=O)N(CC(=O)NCC2COc3ccccc3O2)C1=O (configuration not stated)	TDP1 cell noCPT inconclusive, TDP1 cell CPT inconclusive
CS(=O)(=O)Nc1ccccc1C(=O)NCCSc1ccc(Cl)cc1	TDP1 cell noCPT inconclusive, ELG1 DNA repair inconclusive, TDP1 cell CPT inconclusive (no result: TDP1 inh)
Oc1c(C(c2ccccn2)N2CCC(Cc3ccccc3)CC2)cc(Cl)c2cccnc12 (configuration not stated)	TDP1 cell noCPT 2.91µM, ELG1 DNA repair inconclusive, TDP1 cell CPT 4.11µM, IL1B secr inh -106.1
COc1cc(/C=C/C(=O)O[C@H]2CC[C@]34C[C@]35CC[C@]3(C)[C@@H]([C@H](C)CCC=C(C)C)CC[C@@]3(C)[C@@H]5CC[C@H]4C2(C)C)ccc1O	none (no result: Giardia killer, TDP1 inh, ELG1 DNA repair, IL1B secr inh)
CCn1c(O)c(N=NC(=O)CNC(=O)c2ccco2)c2ccccc21	TDP1 cell noCPT inconclusive, TDP1 cell CPT inconclusive
CC(=NCCc1c(C)[nH]c2ccc(C)cc12)C1=C(O)CC(c2ccccc2)CC1=O (configuration not stated)	TDP1 cell noCPT 1.64µM, ELG1 DNA repair inconclusive, TDP1 cell CPT 1.16µM
CO[C@@H]1/C=C\CC(=O)N2CCC[C@@H]2C(=O)OC[C@@H](C)C(=O)OC[C@H]1C	none (no result: TDP1 cell noCPT, Giardia killer, ELG1 DNA repair, TDP1 cell CPT, IL1B secr inh)
O=C(O)CSc1ccn(Cc2ccccc2)c1	TDP1 cell noCPT inconclusive, TDP1 cell CPT inconclusive (no result: Giardia killer, TDP1 inh, ELG1 DNA repair)
CC1CCC2C(=O)OC(CN=[N+]=[N-])CN2C1c1ccc(Br)cc1 (configuration not stated)	none (no result: TDP1 cell noCPT, Giardia killer, ELG1 DNA repair, TDP1 cell CPT, IL1B secr inh)
O=C(NCCc1ccco1)c1cc(COc2cccc(C(F)(F)F)c2)on1	TDP1 cell noCPT inconclusive, Giardia killer inconclusive, TDP1 cell CPT inconclusive, IL1B secr inh -83
O=C(O)/C=C/C(=O)N1Cc2cc3ccccc3nc2C1	TDP1 inh 35.5µM
CC(C)(C)NC(=O)CCN(/N=C/c1ccccc1F)C1=NS(=O)(=O)c2ccccc21	TDP1 cell noCPT 21µM, ELG1 DNA repair inconclusive, TDP1 cell CPT inconclusive (no result: TDP1 inh)
Clc1ccccc1Nc1nc(-c2ccncc2)nc2ccccc12	TDP1 cell noCPT 16µM, ELG1 DNA repair inconclusive, TDP1 cell CPT 29µM (no result: TDP1 inh)
CCc1cccc(C)c1NS(=O)(=O)c1c(C(=O)N2CCCCCC2)c(C)n(C)c1C	TDP1 cell noCPT inconclusive, TDP1 cell CPT inconclusive (no result: Giardia killer, ELG1 DNA repair, IL1B secr inh)
O=C(NCc1ccc2[nH]c3c(c2c1)CCCC3)c1ccc(S(=O)(=O)N2CCOCC2)cc1	TDP1 cell noCPT inconclusive, ELG1 DNA repair inconclusive
COc1ccc(CN2CC(=O)N(c3cc(Cl)ccc3OC)C2=S)cc1OC	TDP1 cell noCPT inconclusive, TDP1 cell CPT inconclusive (no result: TDP1 inh)
C[C@@H](NC(=O)c1nc[nH]c1C(=O)N[C@@H](CCCCNC(=O)OC(C)(C)C)C(=O)OC(C)(C)C)c1ccccc1	ELG1 DNA repair inconclusive, TDP1 cell CPT inconclusive
O=C(Nc1nc(-c2cccs2)cs1)c1ccc(Cl)cc1	TDP1 cell noCPT 14.6µM, TDP1 cell CPT 25.9µM
COCCOc1ccc(C(F)(F)F)cc1NC(=O)COC(=O)c1cc([N+](=O)[O-])ccc1N1CCOCC1	TDP1 cell noCPT 23.1µM, ELG1 DNA repair inconclusive, TDP1 cell CPT 14.6µM
COc1cc(NS(=O)(=O)c2ccc3c(c2)C(C)(C)C(=O)N3C)cc(OC)c1	none (no result: TDP1 inh)
